PubChem BioAssay (NCI)
This is part of a sample that, as a whole, favours compounds with a hit. Of some 83,000 tested, about 20% had one in any assay.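 Method: cells in 96-well plates; compound added at one concentration; 48 h incubation; percent growth measured; values under 10 scored active.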 Activity calls are given as the source filed them.

Key:
Assay in all cases: NCI-60 one-dose screen, 48 h (100 = growth as untreated, 0 = no growth, -100 = all killed)
Details in all cases: 10 µM unless noted
[1] = test system: SK-MEL-2 melanoma
[2] = test system: EKVX NSCLC
[3] = test system: SN12C renal
[4] = test system: UO-31 renal
[5] = test system: TK-10 renal
[6] = test system: A498 renal
[7] = test system: CCRF-CEM leukemia
[8] = test system: MOLT-4 leukemia
[9] = test system: SR leukemia
[10] = test system: RPMI-8226 leukemia
[11] = test system: OVCAR-8 ovarian
[12] = test system: OVCAR-5 ovarian
[13] = test system: OVCAR-4 ovarian
[14] = test system: SK-OV-3 ovarian
[15] = test system: IGROV1 ovarian
[16] = test system: OVCAR-3 ovarian
[17] = test system: HS 578T breast
[18] = test system: NCI/ADR-RES ovarian

Measured: growth

CNCCCOc1c(Br)cc(CCNC(=O)/C(Cc2ccc(OC)c(Br)c2)=N/O)cc1Br
active: [9] -30.7% | [10] 8.44%
inactive: [1] 40% | [2] 65.5% | [3] 57.6% | [4] 41.7% | [5] 74.1% | [6] 39.4% | [7] 31.6% | [8] 10.3% | [11] 73.2% | [12] 86.7% | [13] 27.9% | [14] 63.4% | [15] 49.5% | [16] 65.5% | [17] 37.6% | [18] 81.3%

NC(CCCC(N)C(=O)c1ccccc1)C(=O)O (centres undefined)
inactive: [1] 92.7% | [2] 101% | [3] 104% | [4] 84.3% | [5] 86.7% | [6] 103% | [7] 111% | [8] 94.5% | [9] 124% | [10] 115% | [11] 86.2% | [12] 103% | [13] 97.3% | [14] 93% | [15] 101% | [16] 110% | [17] 108% | [18] 103%

NC(=NCCCOc1ccc(F)cc1)Nc1ccc(Cl)c(Cl)c1
inactive: [1] 95.9% | [2] 74.9% | [3] 66% | [4] 51.6% | [5] 69% | [6] 60.9% | [7] 60.4% | [8] 36.1% | [9] 52.1% | [10] 39.1% | [11] 88.6% | [12] 81.5% | [13] 59.9% | [14] 99.8% | [15] 45.9% | [16] 73.3% | [17] 65.7% | [18] 69.9%

Cc1nc(-c2ccc(Cl)cc2)ccc1NC(=O)Nc1cccc(C(F)(F)F)c1
inactive: [1] 95.4% | [2] 101% | [3] 93.7% | [4] 90.8% | [5] 90.7% | [6] 95.2% | [7] 78.6% | [8] 88.2% | [9] 59.6% | [10] 85.3% | [11] 98.9% | [12] 121% | [13] 108% | [14] 110% | [15] 111% | [16] 111% | [17] 103% | [18] 98.1%

O=C(O)c1cccc(S(=O)(=O)c2ccccc2)c1
inactive: [1] 104% | [2] 92.6% | [3] 102% | [4] 96.1% | [5] 93.2% | [6] 98.5% | [7] 103% | [8] 99.6% | [9] 97.1% | [10] 103% | [11] 112% | [12] 99% | [13] 102% | [14] 116% | [15] 100% | [16] 107% | [17] 91.6% | [18] 104%

COc1ccc(/C(Cl)=N/N=C(\Cl)c2cc(OC)c(OC)c(OC)c2)cc1OC(C)=O
inactive: [1] 92.3% | [2] 111% | [3] 96.1% | [4] 65.5% | [5] 81.1% | [6] 90.2% | [7] 94.4% | [8] 82.4% | [9] 77.4% | [10] 89.4% | [11] 79.9% | [12] 107% | [13] 99.4% | [14] 80% | [15] 105% | [16] 101% | [17] 90.4% | [18] 89.1%

S=C=NP1(N=C=S)=NP(N=C=S)(N=C=S)=NP(N=C=S)(N=C=S)=NP(N=C=S)(N=C=S)=N1 (centres undefined)
inactive: [1] 95.8% | [2] 95% | [3] 102% | [4] 77.3% | [5] 110% | [6] 118% | [7] 105% | [8] 57.9% | [9] 88.8% | [10] 103% | [11] 95.6% | [12] 107% | [13] 96.7% | [14] 84.3% | [15] 97.9% | [16] 112% | [17] 98.5% | [18] 107%

C#CCn1c(-c2cc(OC)c(OC)cc2Br)nc(-c2ccccc2)c1-c1ccccc1
inactive: [1] 28.1% | [2] 37.4% | [3] 69.6% | [4] 33.9% | [5] 67.1% | [6] 37.7% | [7] 39.2% | [8] 31.6% | [9] 16.4% | [10] 48.9% | [11] 57.4% | [12] 77.5% | [13] 63.2% | [14] 16% | [15] 40.9% | [17] 66.8% | [18] 10.2%
active: [16] 9.74%

CC(C)C(=O)Nc1nc2c(s1)CCCc1ccn(S(=O)(=O)c3ccccc3)c1-2
inactive: [1] 83.7% | [2] 88.2% | [3] 105% | [4] 77.1% | [5] 83.6% | [6] 110% | [7] 87.2% | [8] 78% | [9] 84.3% | [10] 87.5% | [11] 101% | [12] 99.2% | [13] 104% | [14] 87.4% | [15] 107% | [16] 107% | [17] 101% | [18] 94.2%

O=C(CSc1nnc(-c2ccccc2)o1)Nc1ccc(C(=O)/C=C/c2ccccc2)cc1
inactive: [1] 99.2% | [2] 79.7% | [3] 81.7% | [4] 55.7% | [5] 91% | [6] 83.8% | [7] 55.5% | [8] 59% | [9] 28.8% | [11] 60.1% | [12] 102% | [13] 30.9% | [14] 108% | [15] 38% | [16] 41.8% | [17] 88.5% | [18] 53.6%
active: [10] 2.35%

CCCCCCCCCCCCCCCCNc1ccccc1
inactive: [1] 90% | [2] 106% | [3] 70.7% | [4] 57.9% | [5] 90.9% | [6] 114% | [7] 44.4% | [8] 43.1% | [9] 75.1% | [10] 52.5% | [11] 91.8% | [12] 115% | [13] 105% | [14] 103% | [15] 91.6% | [16] 104% | [17] 108% | [18] 104%

O=C(O)c1ccc(-c2nn(-c3ccc(C(=O)O)cc3)cc2/C=N/Nc2c(F)c(F)cc(F)c2F)cc1
inactive: [1] 99.1% | [2] 103% | [3] 107% | [4] 92.4% | [5] 98.1% | [6] 115% | [7] 97.9% | [8] 92.8% | [9] 94% | [10] 103% | [11] 108% | [12] 101% | [13] 111% | [14] 97.9% | [15] 108% | [16] 104% | [17] 112% | [18] 105%

CC(=O)Cc1cccnc1
inactive: [1] 116% | [2] 105% | [3] 98.9% | [4] 89.8% | [5] 95.5% | [6] 85.4% | [7] 88.5% | [8] 93.7% | [9] 104% | [10] 93% | [11] 97% | [12] 109% | [13] 108% | [14] 114% | [15] 100% | [16] 116% | [17] 95.2% | [18] 104%

CN(C)c1ncc(C#Cc2c(F)cccc2F)c2ccccc12
inactive: [1] 81.5% | [2] 74.8% | [3] 78.8% | [4] 54.8% | [5] 112% | [6] 100% | [7] 96.3% | [8] 80.8% | [9] 83.8% | [10] 68.1% | [11] 93.7% | [12] 99.8% | [13] 85.3% | [14] 89.3% | [15] 48.2% | [16] 88.4% | [17] 108% | [18] 92.9%

C=CCn1c(SCC(=O)Nc2ccc(/C(C)=N\O)cc2)nnc1-c1cc(-c2ccc(OC)cc2)nc2ccccc12
inactive: [1] 22.3% | [2] 42.5% | [3] 44.4% | [4] 14.7% | [5] 37.5% | [6] 38.7% | [7] 15% | [9] 33.8% | [10] 17.3% | [11] 15.3% | [12] 79.4% | [13] 53% | [14] 52.8% | [15] 11.1% | [16] 37% | [17] 46% | [18] 13.7%
active: [8] 1.81%

CC(=O)Oc1ccc(C(OC(C)=O)OC(C)=O)cc1
inactive: [1] 104% | [2] 94.1% | [3] 102% | [4] 89.8% | [5] 98.8% | [6] 92.3% | [7] 94.5% | [8] 91.1% | [9] 88.8% | [10] 107% | [11] 114% | [12] 108% | [13] 117% | [14] 97.6% | [15] 109% | [16] 103% | [17] 105% | [18] 103%

O=C(/C=C/c1ccccc1)Oc1ccc(/C=C/c2cc(OC(=O)/C=C/c3ccccc3)cc(OC(=O)/C=C/c3ccccc3)c2)cc1
inactive: [1] 105% | [2] 99.1% | [3] 106% | [4] 82.9% | [5] 87% | [6] 91.3% | [7] 91.1% | [8] 86.8% | [9] 92% | [10] 99.8% | [11] 84.7% | [12] 96.6% | [13] 100% | [14] 86.5% | [15] 98.6% | [16] 107% | [17] 95.9% | [18] 103%

CCN(CC)CCNCC(O)Cc1ccc(OC)cc1 (centres undefined)
inactive: [1] 96.4% | [2] 105% | [3] 98.8% | [4] 82.6% | [5] 88% | [6] 109% | [7] 83.9% | [8] 73.4% | [9] 88.2% | [10] 98.1% | [11] 89.9% | [12] 113% | [13] 120% | [14] 92.3% | [15] 111% | [16] 108% | [17] 95.8% | [18] 107%
